A1 inh: inhibitors of the anti-apoptotic protein A1, read as caspase activation; MEF A1-2A-BIM cells, Caspase-Glo 3/7 luminescence, 3 h; percent of clofoctol response, vehicle zero; 0.066% of 330,000 active; caspase activation, % (concentration not given with the values);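 active means over half of replicate activation scores above 10%, or exactly half above 10 with the replicate mean above 10; inconclusive means replicate mean below 10 yet half the replicates above 10; inactive means over half of replicates below 10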
Beta cell apopt: blocks beta cell apoptosis; INS-1E cytokine-induced death, ATP luminescence, 48 h; percent of positive-control rescue, neutral wells zero; protection from apoptosis, % (concentration not given with the values); 0.8% of 300,000 active; AID 435005;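 active means Every replicate reaches about 75%, or at least half do and their mean reaches it too, limit read from the data; inconclusive means At least half of replicates reach the limit but their mean does not; inactive means Under half of replicates reach the limit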;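 further: higher means more ATP so stronger rescue from cytokine killing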
697 NFkB inh: lowers PMA/ionomycin-induced NF-kB signal in 697 B cells | 697 B-cell NF-kB luciferase reporter, 16 h | inhibition, % at 4 µM | 0.33% of 330,000 active | AID 435022; in the data active means inhibition above about 35%
Mdm2-MdmX inh: human Mdm2/MdmX binding inhibition; O15151+Q00987; SaOS-2 split-luciferase Mdm2/MdmX complementation, luminescence; 3% of 330,000 active; inhibition, % at 8 µM; AID 485346;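 active means inhibition of at least 50% at 8 µM in the primary screen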
Target sequence (O15151 whole entry, looked up): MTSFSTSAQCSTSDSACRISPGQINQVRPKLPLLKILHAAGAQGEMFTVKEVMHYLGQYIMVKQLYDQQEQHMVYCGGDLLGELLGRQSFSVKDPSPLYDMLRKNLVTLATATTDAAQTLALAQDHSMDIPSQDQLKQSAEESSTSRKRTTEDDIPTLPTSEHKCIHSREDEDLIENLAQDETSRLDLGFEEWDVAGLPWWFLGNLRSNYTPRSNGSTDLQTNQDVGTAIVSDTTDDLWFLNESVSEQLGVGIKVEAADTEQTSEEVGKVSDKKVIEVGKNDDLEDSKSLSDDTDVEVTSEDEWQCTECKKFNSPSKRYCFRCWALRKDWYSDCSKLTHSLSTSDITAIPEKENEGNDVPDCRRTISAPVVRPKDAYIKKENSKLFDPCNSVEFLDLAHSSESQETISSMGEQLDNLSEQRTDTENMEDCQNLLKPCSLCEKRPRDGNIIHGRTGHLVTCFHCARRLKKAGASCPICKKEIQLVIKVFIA
Target sequence (Q00987 whole entry, looked up): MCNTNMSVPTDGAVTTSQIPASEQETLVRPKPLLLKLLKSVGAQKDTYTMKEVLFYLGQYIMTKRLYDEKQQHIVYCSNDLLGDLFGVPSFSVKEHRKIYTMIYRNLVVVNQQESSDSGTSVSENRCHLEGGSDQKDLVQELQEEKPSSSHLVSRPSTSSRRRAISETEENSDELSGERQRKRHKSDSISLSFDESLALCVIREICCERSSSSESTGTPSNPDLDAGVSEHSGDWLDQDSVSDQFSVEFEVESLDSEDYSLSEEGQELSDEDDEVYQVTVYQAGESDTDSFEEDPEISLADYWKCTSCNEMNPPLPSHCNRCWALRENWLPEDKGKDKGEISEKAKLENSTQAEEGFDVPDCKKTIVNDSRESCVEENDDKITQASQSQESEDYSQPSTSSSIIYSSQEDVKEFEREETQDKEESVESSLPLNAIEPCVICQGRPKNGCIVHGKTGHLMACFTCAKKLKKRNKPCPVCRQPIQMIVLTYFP
Jurkat NFkB inh: inhibitors of the PMA/ionomycin-induced NF-kB reporter in Jurkat cells; 0.53% of 330,000 active; PMA/ionomycin-induced NF-kB luciferase reporter, luminescence; inhibition, % at 4 µM; AID 435003; in the data active means inhibition above about 50%
NTR1 agonist: activates human neurotensin receptor 1. activation, % at 20 µM. P30989. AID 493036. NTR1-U2OS beta-arrestin-GFP spot imaging, agonist mode. 0.17% of 330,000 active;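 active means activation at or above 40% of the spot to cytoplasm intensity ratio, with at least 20 cells analyzed; inconclusive means wells under 20 cells, flagged as cytotoxic or low count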
Mdm2-MdmX conf: confirmation of human Mdm2/MdmX interaction inhibitors; shares compounds with Mdm2-MdmX inh; Mdm2-MdmX binding, luminescent assay; inhibition, % at 8 µM; 55% of 10,000 active; AID 489028; in the data active means inhibition above about 40%
FLuc counter: counter-screen for Mdm2/MdmX inhibitors: full-length luciferase | shares compounds with Mdm2-MdmX inh | SaOS-2 full-length luciferase counterscreen, luminescence | inhibition, % at 8 µM | 77% of 6,200 active | AID 504607;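 active means mean inhibition at 8 µM reaching about 37%, which flags the compound as non-specific, limit read from the data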;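 further: p53-null SaOS-2 cells with luciferase driven by a doxycycline-inducible promoter; compound on cells about two nights before reading with doxycycline added after day one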
Of the large screens only hits and unclear results are named; the others gave an inactive call (follow-up assays come after a bar, where shown). In the library only some 3.8% were active in any assay of this set; here they are far more common.

CC(C)COC(=O)c1cccc2c1-c1ccccc1/C2=N\O	none
CC(C)N(C(=O)[C@H]1CC(CC(=O)NCC23CC4CC(CC(C4)C2)C3)C(=O)N2CCc3c([nH]c4ccccc34)[C@]12C)C(C)C (some centres undefined)	Mdm2-MdmX inh 59 (no result: A1 inh, Beta cell apopt) | Mdm2-MdmX conf inactive
C[C@H](CO)N1C[C@H](C)[C@@H](CN(C)Cc2ccccc2)Oc2c(NS(=O)(=O)c3cn(C)cn3)cccc2C1=O	none
Cc1cccc(NC(=O)CC2C(=O)NC3CCCCC3N2C(=O)c2ccccc2Cl)c1 (centres undefined)	none
Cc1ccc(C)c(C(=O)Cn2ncc(Cl)c(Cl)c2=O)c1	Mdm2-MdmX inh 97 | Mdm2-MdmX conf 84 | FLuc counter inactive
Cc1c(C)n(C)c2ccc(C(=O)NCCCN3CCCC3)cc12	none
CC(NC(=O)C1CCN(C(=O)Nc2ccccc2)CC1)c1ccc(Cl)cc1 (centres undefined)	none
Cc1ccc(-c2nn3c(C)nnc3c3ccccc23)cc1S(=O)(=O)N(C)CCO	Mdm2-MdmX inh 52.9 | Mdm2-MdmX conf inactive
O=C(Nc1ccc2c(c1)OCO2)c1cc(-c2cccc(O)c2)on1	none
C=CCNc1oc(-c2ccc(Cl)cc2)nc1C#N	Mdm2-MdmX inh 50 (no result: A1 inh, Beta cell apopt) | Mdm2-MdmX conf inactive
CCOc1ccc(C(=O)NC(=S)Nc2ccccn2)cc1[N+](=O)[O-]	Mdm2-MdmX inh 88 | Mdm2-MdmX conf inactive
CCOC(=O)c1c(NC(=O)c2nn(CC)cc2Br)c(C#N)nn1-c1ccccc1	none
CN1CC(c2ccccn2)C2(SC(=S)N(Cc3ccccc3)C2=O)C12C(=O)Nc1ccccc12 (centres undefined)	none
Clc1ccc(-[n+]2c(-c3cccc(Br)c3)[nH]c3nc4ccccc4nc32)cc1	Mdm2-MdmX inh 61 | Mdm2-MdmX conf inactive
CN(C)CC/C=C1/c2ccc(F)cc2Sc2ccc(Cl)cc21	none
CC(Sc1nnc(N)s1)C(=O)NC1CCCCC1C (centres undefined)	none
C=CCn1c(=O)c2c(nc3n2CCCN3CCc2ccc(OC)c(OC)c2)n(C)c1=O	none
Cc1cc[n+](CC(=O)c2ccc3c(c2)OCCO3)cc1	none
Cc1ccc(C(=O)NC(=C(Cl)Cl)S(=O)(=O)c2ccc(C)cc2)cc1	none
C/C(=N/NC(=O)c1ccc(Cl)s1)c1ccc(NC(=O)COc2ccc(Cl)cc2)cc1	Mdm2-MdmX inh 78 | Mdm2-MdmX conf inactive
Cc1nc2ccccc2c2oc(C(=O)N3CCN(c4ccc([N+](=O)[O-])cc4)CC3)cc12	Mdm2-MdmX inh 85.7 | Mdm2-MdmX conf inactive
COc1ccc2nc(SC(C)C(=O)NC3CCCCC3)[nH]c2c1 (centres undefined)	none (no result: A1 inh, Beta cell apopt)
COc1cccc2oc3ccc(C#Cc4ccccn4)cc3c(=O)c12	none
Oc1c(N=NC(=S)Nc2ccccc2F)c2ccccc2n1Cc1ccc(F)cc1	Mdm2-MdmX inh 59 | Mdm2-MdmX conf 47 | FLuc counter 55
COc1cc(/C(O)=C(\C#N)c2nc3ccccc3[nH]2)cc(OC)c1OC	none
COc1nc(-c2ccccc2)nc(-c2ccccc2)c1C	none (no result: Beta cell apopt)
O=C(NCCC1=CCCCC1)c1coc(=O)c(Br)c1	Mdm2-MdmX inh 84 | Mdm2-MdmX conf inactive | FLuc counter inactive
O=C(NC1CCCc2c1cnn2-c1ccc(F)cc1F)c1ccccn1 (centres undefined)	none
CCOc1cc(/C=N/NC(=O)Cn2nc([N+](=O)[O-])cc2C)cc(Br)c1OCc1ccccc1F	Mdm2-MdmX inh 51 (no result: A1 inh) | Mdm2-MdmX conf inactive
Cc1ccc(/C=C/C(=O)c2ccc([N+](=O)[O-])o2)cc1	A1 inh 7.9, Beta cell apopt 109, Mdm2-MdmX inh 100 | Mdm2-MdmX conf 97 | FLuc counter 58
CC(C)=CCc1c(O)cc2oc3c(CC=C(C)C)c(O)c(O)c(CC=C(C)C)c3c(=O)c2c1O	Mdm2-MdmX inh 100 (no result: Beta cell apopt) | Mdm2-MdmX conf 43 | FLuc counter 47
Cc1cccc(COCC(Cc2ccccc2)N2CCN(C(=O)c3ccc(Cl)c(Cl)c3)CCC2=O)c1 (centres undefined)	none
OC(CNCc1ccc(-c2ccccc2)cc1)c1ccccc1 (centres undefined)	Mdm2-MdmX inh 53.1 | Mdm2-MdmX conf 57.6 | FLuc counter inactive
Cc1cc2nc(/N=C(\N)NC(=O)C(C)C)nc(C)c2cc1C	Mdm2-MdmX inh 56 | Mdm2-MdmX conf inactive | FLuc counter 84
O=C(CCl)N(CCCNC(=O)C(F)(F)F)c1ccc([N+](=O)[O-])cc1	Mdm2-MdmX inh 93.0 | Mdm2-MdmX conf 71.8 | FLuc counter 38.2
Cc1cc(/C=C2\SC(=Nc3ccccc3)NC2=O)c(C)n1-c1ccc(S(N)(=O)=O)cc1	Mdm2-MdmX inh 61 | Mdm2-MdmX conf 50 | FLuc counter 57
CC(=O)Nc1ccc(NC(=O)C2CC(=O)Nc3nc4ccccc4n32)cc1 (centres undefined)	none
COc1cccc2cc(-c3cc(=O)oc4cc(C)c(OCC(C)=O)cc34)oc12	Mdm2-MdmX inh 54.5 | Mdm2-MdmX conf inactive
N/C(=N\OC(=O)c1cccc2ccccc12)c1cccc([N+](=O)[O-])c1	Mdm2-MdmX inh 76 | Mdm2-MdmX conf 58 | FLuc counter 128
COc1cc2[nH]c(C(=O)Nc3ccc4c(c3)OCCO4)cc2c(OC)c1OC	none (no result: Beta cell apopt)
COc1ccccc1/C=C1\N=C(C(C)(C)C)OC1=O	none
COc1ccc(-c2cnc(N)nc2-c2ccc(OC)cc2O)cc1	Mdm2-MdmX inh 58 | Mdm2-MdmX conf inactive
Cc1ccc(C(=O)COc2ccc3c(C)cc(=O)oc3c2)cc1	none
Cc1coc2c1C(=O)C(=O)c1c-2ccc2c(C)cccc12	Mdm2-MdmX inh 65 | Mdm2-MdmX conf inactive
CCCN(CCC)CCCNC(=O)c1cc2c(=O)n(CC)c3ccccc3c2s1	Mdm2-MdmX inh 71 | Mdm2-MdmX conf 58 | FLuc counter 59
CCCn1c(N2CCC(Cc3ccccc3)CC2)nc2c1c(=O)[nH]c(=O)n2C	none
COc1cc(CCC(=O)Nc2nccs2)cc(OC)c1OC	none
Cc1nc(-n2[nH]c3c(c2=O)CCCC3)[nH]c(=O)c1Cc1ccccc1	Mdm2-MdmX inh 58 | Mdm2-MdmX conf 64 | FLuc counter inactive
Cc1cc(=O)n(CCO)c(O)c1C#N	none
COc1ccc(OCc2cc(C(=O)N3C[C@H]4CC[C@H]3C4)no2)c(Cl)c1	none

Source: PubChem
